The text below walks through data of PubChem BioAssay (EPA / NIEHS).

“And” between values parts separate entries of the source, which are not always exact repeats. Equal entries are not always repeated. The source made the active and inactive calls. The calls were made as follows: active = hit-call score of the fitted dose curve at least 0.9, where 1 is the maximum; inactive = score below 0.9.

By AC50 is commonly meant the concentration at which the activity in the assay is half-maximal.

Read-out in one test: Secreted IgG (sIgG), gene 3500
Kind of test: BSK_BT_sIgG: BioMAP Diversity Plus: BT Assay for Secreted IgG (sIgG) Biomarker Activity (AID 2284226). As to conditions: primary human B cells with PBMC. The method in brief: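 In this multiplexed co-culture system, ELISA quantifies sIgG 24 h post-treatment. Endpoint analysis uses positive fitting direction, DMSO negative control.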
Take `OC(Cc1ccccc1Cl)(Cn1[nH]cnc1=S)C1(Cl)CC1` (configuration not stated): the AC50 is 23.8 µM (active).
Turning to `O=C(O)COc1cc(Cl)c(Cl)cc1Cl`, the outcome was inactive.
On to `CCOP(=O)(OCC)OC(=CCl)c1ccc(Cl)cc1Cl`, for which the AC50 is 20 µM (active).
Still for that read-out and setting: for `Cc1ccc2nc3sc(=O)sc3nc2c1` the value was 5 µM (active).
Turning to `CC(C=O)Cc1ccc2c(c1)OCO2` (configuration not stated), the outcome was inactive.
On to `Cc1ccccc1OP(=O)(Oc1ccccc1C)Oc1ccccc1C`, for which the AC50 was 13.9 µM (active).
Consider `CCOC(=O)CCN(SN(C)C(=O)Oc1cccc2c1OC(C)(C)C2)C(C)C`, for which the AC50 was 27.5 µM (active).
Take `CCC(C)(C#N)N=NC(C)(C#N)CC` (configuration not stated): the outcome was inactive.
In the case of `Cc1ccc(OP(=O)(Oc2ccc(C)cc2C)Oc2ccc(C)cc2C)c(C)c1`, the AC50 is 15.4 µM (active).
As to `Cc1c([N+](=O)[O-])c(C)c([N+](=O)[O-])c(C(C)(C)C)c1[N+](=O)[O-]`, the result was inactive.
The same measure, in the same setting: to `O=[N+]([O-])c1cccc2ccccc12` belongs “inactive”.
As for `CC(C)(COCC1CO1)COCC1CO1` (configuration not stated), the AC50 is 16 µM (active).
As for `CCN(CC)C(=O)C(Cl)=C(C)OP(=O)(OC)OC`, the outcome was inactive.
On to `C#CCOC(=O)/C=C(C)/C=C/CC(C)CCCC(C)C` (configuration not stated), for which the AC50 was 20 µM (active).
For the compound `OC(Cc1ccccc1Cl)(Cn1cncn1)C1(Cl)CC1` (configuration not stated), the AC50 was 20 µM (active).
Still for that read-out and setting: to `CC1(C)[C@H](C(=O)O[C@H](C#N)c2cccc(Oc3ccccc3)c2)[C@@H]1/C=C(\Cl)C(F)(F)F` belongs 25.1 µM (active) and 28.9 µM (active).
`CCCCN(CCCC)C(=S)[S-].CCCCN(CCCC)C(=S)[S-].[Ni+2]`: the AC50 was 2.66 µM (active).
For `Cc1cc(Cl)ccc1N`, the result was inactive.
As for `c1ccc(-c2cccc(-c3ccccc3)c2)cc1`, the AC50 is 15.7 µM (active).
As for `Oc1c(Br)cc(Br)cc1Br`, the result was inactive.
On the same count and under the same terms, to `NC(=O)CCl` belongs “inactive”.

Read-out in another test: not listed separately
Kind of test: BSK_BT_Bcell_Proliferation: Viability Assessment in the BioMAP Diversity Plus: BT Assay for B cell Proliferation (AID 2284227). As to conditions: primary human B cells with PBMC. In short, it runs like this: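 Read-out is absorbance at 560 nm from sulforhodamine B staining of total protein, reflecting relative cell numbers in a human B cell and PBMC co-culture after 72 h of chemical exposure. Values were referenced to DMSO.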
Take `OC(Cc1ccccc1Cl)(Cn1[nH]cnc1=S)C1(Cl)CC1` (configuration not stated): the result was inactive.
For the compound `O=C(O)COc1cc(Cl)c(Cl)cc1Cl`, the result was inactive.
Take `CCOP(=O)(OCC)OC(=CCl)c1ccc(Cl)cc1Cl`: the outcome was inactive.
On to `Cc1ccc2nc3sc(=O)sc3nc2c1`, for which the AC50 was 5 µM (active).
For the compound `CC(C=O)Cc1ccc2c(c1)OCO2` (configuration not stated), the outcome was inactive.
In the case of `Cc1ccccc1OP(=O)(Oc1ccccc1C)Oc1ccccc1C`, the AC50 was 34.4 µM (active).
Same read-out and setting: for `CCOC(=O)CCN(SN(C)C(=O)Oc1cccc2c1OC(C)(C)C2)C(C)C` the value was 28.9 µM (active).
As to `CCC(C)(C#N)N=NC(C)(C#N)CC` (configuration not stated), the outcome was inactive.
Take `Cc1ccc(OP(=O)(Oc2ccc(C)cc2C)Oc2ccc(C)cc2C)c(C)c1`: the AC50 was 20 µM (active).
Turning to `Cc1c([N+](=O)[O-])c(C)c([N+](=O)[O-])c(C(C)(C)C)c1[N+](=O)[O-]`, the result was inactive.
Still for that read-out and setting: for `O=[N+]([O-])c1cccc2ccccc12` the value was “inactive”.
Take `CC(C)(COCC1CO1)COCC1CO1` (configuration not stated): the AC50 was 20 µM (active).
For the compound `CCN(CC)C(=O)C(Cl)=C(C)OP(=O)(OC)OC`, the result was inactive.
Same read-out and setting: to `C#CCOC(=O)/C=C(C)/C=C/CC(C)CCCC(C)C` (configuration not stated) belongs “inactive”; to `OC(Cc1ccccc1Cl)(Cn1cncn1)C1(Cl)CC1` (configuration not stated), “inactive”; to `CC1(C)[C@H](C(=O)O[C@H](C#N)c2cccc(Oc3ccccc3)c2)[C@@H]1/C=C(\Cl)C(F)(F)F`, “inactive”.
Turning to `CCCCN(CCCC)C(=S)[S-].CCCCN(CCCC)C(=S)[S-].[Ni+2]`, the outcome was inactive.
Regarding `Cc1cc(Cl)ccc1N`, the outcome was inactive.
As to `c1ccc(-c2cccc(-c3ccccc3)c2)cc1`, the AC50 was 33.3 µM (active).
As to `Oc1c(Br)cc(Br)cc1Br`, the result was inactive.
Consider `NC(=O)CCl`, for which the result was inactive.
